# Laboratory results: PubChem BioAssay (NCI)
# “And” between values parts separate entries of the source, which are not always exact repeats. Equal values may be shown once. About 83,000 compounds went through this panel and 20% of them were active in at least one assay; those are over-represented in the sample as a whole.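 Cell lines were cultured in 96-well plates, exposed to a single compound concentration, and assessed for percent growth 48 hours later.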 A number with no mark means an inactive call. The source made the active and inactive calls. Rule for the calls: active = growth percent below 10; inactive = the rest.
# System: MDA-MB-468 breast
# Experiment: NCI-60 one-dose screen, 48 h (100 = growth as untreated, 0 = no growth, -100 = all killed)
# Settings: 10 µM unless noted
row,SMILES,growth
1,CCN1C(=O)N(CC)C2Nn3c(s/c(=C4\C(=O)N(C5CCCC5)c5ccccc54)c3=O)=NC21 (centres undefined),11%
2,N#Cc1c(NC(=O)c2cccc(Br)c2)sc2c1CCCC2,59.3%
3,COc1ccc(CN2c3ccccc3CCc3ccccc32)cc1F,4.48% (active)
4,O=C(NNc1ccccc1)c1ccccc1,87.1% and 103%
5,CCc1c(C)c2cc3nc(NCc4ccccc4)oc3c(C)c2oc1=O,68.2%
6,O=C(CSc1nnc(-c2cccnc2SCc2ccccc2)o1)Nc1nc(Cl)cc(Cl)n1,98.8%
7,Cc1c(Cl)cccc1NC(=O)CCCl,108%
8,COc1ccc(CSc2nnc(SCC(=O)Nc3ccc(Cl)cc3)s2)cc1,91.1%
9,CN(C[C@H]1Cc2c(cccc2N2CCN(Cc3ccccn3)CC2)CN1)[C@H]1CCCc2cccnc21,63.4%
10,CN1C(=O)N(C)C2C1NN=c1s/c(=C\c3ccccc3)c(=O)n12 (centres undefined),23.8%
11,Cc1ccc2c(c1)/C(=N\N=C/c1cn(C(C)C)c3ccccc13)C(=O)N2,7.43% (active)
12,CCCCNC(=O)c1ccc2c(c1)nc(-c1ccccc1)n2C1CCCCC1,123%
13,O=C1NC(SCc2ccc(F)cc2)=N/C1=C/c1cccc(OCc2ccc(Cl)cc2)c1,62.9%
14,CC(C)CCSc1nc(NNC(N)=O)c(C#N)c(-c2ccccc2)n1,108%
15,c1coc(CSc2ncnc3nc[nH]c23)c1,96%
16,C#CC#CC#CC#CC#CC#CC#CC#CC[C@H]1OC[C@H](COC(=O)O[C@@H](C(=O)O[C@H]2C[C@@]3(O)[C@@H](OC(=O)c4ccccc4)[C@@H]4[C@]5(OC(C)=O)CO[C@@H]5C[C@H](O)[C@@]4(C)C(=O)[C@H](OC(C)=O)C(=C2C)C3(C)C)[C@@H](NC(=O)c2ccccc2)c2ccccc2)O1,19.3%
17,O=C1C(=O)c2cc([N+](=O)[O-])ccc2-c2ccccc21,-96.2% (active)
18,C#CC(F)(F)[C@]1(O)CC[C@H]2[C@@H]3CCC4=CC(=O)CCC4=C3[C@@H](c3ccc(C(C)=O)cc3)C[C@@]21C,81.3%
19,Cc1ccc2cccc(OC(=O)Nc3cccc(C(F)(F)F)c3)c2n1,75.4%
20,C=C1C(=O)O[C@H]2[C@H]1CC/C(COC(=O)NCc1nc3ccccc3[nH]1)=C\CC[C@@]1(C)O[C@@H]21,43.7%

row,SMILES,growth
1,CC(C)(C)OC(=O)CN1CCc2c(sc3ncnc(N/N=C/c4ccccc4Br)c23)C1,88.5%
2,COC(=O)[C@]12CC[C@@H](C)[C@H](C)[C@@H]1C1=CC(=O)[C@@H]3[C@@]4(C)C[C@@H](OC(C)=O)[C@H](OC(C)=O)[C@@](C)(COC(C)=O)[C@@H]4C(=O)C[C@@]3(C)[C@]1(C)CC2,35.3%
3,CCC(CCNc1cc(OC)cc2cccnc12)CN1C(=O)c2ccccc2C1=O (centres undefined),7.31% (active)
4,O=C(CCl)N1c2cccc3cccc(c23)N(C(=O)CCl)C1c1cn(-c2ccccc2)nc1-c1cccc([N+](=O)[O-])c1,101%
5,CCOC(=O)/C(C)=C\c1ccc(OC)c(OC)c1,103%
6,C[n+]1cc2cc3c(cc2c2ccccc21)OCO3,-21.2% (active)
7,O=C(NCCCNC(=O)OCc1ccc2c(Br)cc(Br)c(O)c2n1)OCc1ccc2c(Br)cc(Br)c(O)c2n1,-72% (active)
8,N/C(=N\N=C\c1cc2ccccc2s1)N/N=C/c1cc2ccccc2s1,122%
9,CC/C(=C\c1ccc(N(C)C)cc1)c1nc2ccccc2c(=O)[nH]1,91.4%
10,O=[N+]([O-])c1ccccc1/C=N\NC(=S)N/N=C/c1ccccc1[N+](=O)[O-],30.7%
11,C=CCn1c(C)nc2cc(Nc3nc(Nc4ccc5nc(C)n(CC=C)c5c4)nc4ccccc34)ccc21,118%
12,Cc1cc(C)nc(NC(N)=NCCc2ccccc2)n1,-3.56% (active)
13,O=NN(CCCl)C(=O)Nc1ccc(NC(=O)N(CCCl)N=O)cc1,96.4%
14,COc1cccc(-c2nn(-c3ccccc3)cc2-c2ccnc(N3CCOCC3)c2)c1,69.2%
15,C=CCNC(=S)NNc1ccc([N+](=O)[O-])cn1,98.7%
16,CCOC(=O)c1cc(C(=O)c2cc(OC)cc(OC)c2)n2ccccc12,30.2%
17,CNC1=C([N+](=O)[O-])C(c2ccccc2O)C(C#N)=C(c2cccs2)O1 (centres undefined),74.5%
18,NS(=O)(=O)c1ccc(Nc2cc(-c3ccccc3)nc(SCC(=O)c3ccccc3)n2)cc1,99.3%
19,COc1ccc(/C=C/C(=O)c2cc(S(N)(=O)=O)c(OC)cc2OC)cc1,-6.04% (active)
